Data: PubChem BioAssay (NCATS)
Inconclusive results are not listed. Activity calls are given as the source filed them. Calls come from the whole dose curve; as a rule, active = well fitted curve in the direction sought with a large enough effect; inconclusive = small, poorly fitted or top-dose-only effect, or another doubt; inactive = no such curve, though single readings can be large; an effect the other way counts as inactive or inconclusive.

assay: Viability qHTS for spleen associated tyrosine kinase inhibitor (SYKi) drug resistant MV4-11 cells (AID 1963824); details: SYKi-resistant MV4-11 viability, CellTiter-Glo, 72 h; series mostly up to 45 µM; viability, % of control: at the top concentration
Outline: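 SYK-inhibitor-resistant MV4-11 AML cells were seeded at 500 per well onto compound and cultured 72 hours (37 °C, 5% CO2). CellTiter-Glo was then added, and after 10 min at room temperature, luminescence gave viability.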
Note: nearly all actives have a fitted effect of over 35% in size.
Potency is the fitted concentration of half-maximal effect.

**Q.** With `COc1ccccc1OC(=O)Oc1ccccc1OC` as the compound, how does the Potency read?
**A.** Its Potency is 5960 nM (active).

**Q.** With `COc1ccc2c(c1)CC[C@@H](CN(C)CC(=O)O)[C@H]2c1ccccc1` as the compound, how does the “viability, % of control” value read?
**A.** The value was 86.2% (inactive).

**Q.** Which Potency does the source give for `C[N+](C)([O-])CCNc1ccc(NCC[N+](C)(C)[O-])c2c1C(=O)c1c(O)ccc(O)c1C2=O` here?
**A.** Its Potency is 934 nM (active).

**Q.** With `C[C@@H]1COCCN1c1cc(=O)n2c(n1)N(Cc1cncc(Cl)c1)[C@H](C(F)(F)F)CC2` as the compound, how does the Potency read?
**A.** Its Potency is 4110 nM (active).

assay: Quantitative highthroughput screen to assess conditional lethalithy of P12 Ichikawa cells grown in Human Plasma-Like Medium with dialyzed fetal bovine serum (HPLM+ds) (AID 1963879); details: ATP luminescence, 48 h; Potency: viability; series mostly up to 45.8 µM; viability: at the top concentration
Outline: (§1)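 Each medium arm—HPLM with 10% dialyzed FBS, or RPMI1640 with 5 mM glucose and 10% untreated or dialyzed FBS—was screened against an 11-point, 3-fold compound titration for 48 h at 37 °C, with CellTiter-Glo luminescence as endpoint.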

**Q.** With `CO[C@@H]1[C@H](N(C)C(=O)c2ccccc2)C[C@H]2O[C@]1(C)n1c3ccccc3c3c4c(c5c6ccccc6n2c5c31)C(=O)NC4` as the compound, how does the Potency read?
**A.** The Potency was 2640 nM (active).

**Q.** With `Nc1nc2c(c(=O)[nH]1)N(C=O)[C@H](CNc1ccc(C(=O)N[C@@H](CCC(=O)O)C(=O)O)cc1)CN2` as the compound, how does the Potency read?
**A.** Its Potency is 2960 nM (active).

**Q.** Which “viability” value does the source give for `O=C(N[C@@H](c1ccccc1)[C@@H]1CCCCN1)c1cccc(C(F)(F)F)c1Cl` here?
**A.** Its value is 98.8% (inactive).

**Q.** With `O=C(Nc1ncc(-c2cc(C(F)F)nn2-c2c(Cl)cccc2Cl)s1)C1CC1` as the compound, how does the Potency read?
**A.** Its Potency is 935 nM (active).

**Q.** For `CCCCCCCCCCCC(CC1OC(=O)C1CCCCCC)OC(=O)C(CC(C)C)NC=O` (stereo unspecified), which Potency is on record?
**A.** The Potency was 20900 nM (active).

**Q.** With `Cc1ccc(-n2[nH]c(C)c(N=Nc3cccc(-c4cccc(C(=O)O)c4)c3O)c2=O)cc1C` as the compound, how does the Potency read?
**A.** The Potency was 16600 nM (active).

**Q.** With `CC(C)C(=O)Nc1ccc([N+](=O)[O-])c(C(F)(F)F)c1` as the compound, how does the Potency read?
**A.** The Potency was 1870 nM (active).

**Q.** Which Potency does the source give for `O=c1cc(-c2ccccc2)oc2cc(O)cc(O)c12` here?
**A.** The Potency was 26400 nM (active).

**Q.** Which Potency does the source give for `COc1ccccc1[C@H](c1cccc2ccccc12)[C@@](C)(C#N)C(=O)N1CCC(c2cccc(C(F)(F)F)c2)CC1` here?
**A.** Its Potency is 16600 nM (active).

**Q.** For `O=C1c2c(O)ccc(O)c2C(=O)c2c(NCCNCCO)ccc(NCCNCCO)c21`, which Potency is on record?
**A.** Its Potency is 296 nM (active).

**Q.** With `CCc1c2c(nc3ccc(O)cc13)-c1cc3c(c(=O)n1C2)COC(=O)[C@]3(O)CC` as the compound, how does the Potency read?
**A.** The Potency was 5.3 nM (active).

**Q.** With `CC1(COc2ccc3c(c2)ncn3-c2ccc3cccc(N4CCC(N)CC4)c3n2)COC1` as the compound, how does the Potency read?
**A.** Its Potency is 10500 nM (active).

**Q.** For `O=C(O)CCCCC(CCSCc1ccccc1)SCc1ccccc1` (stereo unspecified), which Potency is on record?
**A.** The Potency was 14800 nM (active).

**Q.** With `N=C(N)c1ccc(OCCCCCOc2ccc(C(=N)N)cc2)cc1` as the compound, how does the “viability” value read?
**A.** The value was 82.4% (inactive).

**Q.** With `Cc1cc(-c2ccc(CC(=O)Nc3ccc(-c4cccnc4)cc3)cc2)ccn1` as the compound, how does the Potency read?
**A.** The Potency was 6620 nM (active).

**Q.** With `Cc1ccnc2c1NC(=O)c1cccnc1N2C1CC1` as the compound, how does the “viability” value read?
**A.** The value was 95.2% (inactive).

**Q.** With `COc1ccc2c(c1)CC[C@@H](CN(C)CC(=O)O)[C@H]2c1ccccc1` as the compound, how does the Potency read?
**A.** Its Potency is 2640 nM (active).

**Q.** Which Potency does the source give for `C[N+](C)([O-])CCNc1ccc(NCC[N+](C)(C)[O-])c2c1C(=O)c1c(O)ccc(O)c1C2=O` here?
**A.** The Potency was 1660 nM (active).

assay: Quantitative highthroughput screen to assess conditional lethalithy of P12 Ichikawa cells grown in RPMI1640 with dialyzed fetal bovine serum (RPMI+ds) (AID 1963880); details: ATP luminescence, 48 h; Potency: P12-Ichikawa viability; series mostly up to 45.8 µM; viability: at the top concentration;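 for Viability: 100% = DMSO wells and 0% = empty wells on each plate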
Outline: as §1

**Q.** Which Potency does the source give for `Nc1nc2c(c(=O)[nH]1)N(C=O)[C@H](CNc1ccc(C(=O)N[C@@H](CCC(=O)O)C(=O)O)cc1)CN2` here?
**A.** Its Potency is 3320 nM (active).

**Q.** With `O=C(Nc1ncc(-c2cc(C(F)F)nn2-c2c(Cl)cccc2Cl)s1)C1CC1` as the compound, how does the Potency read?
**A.** Its Potency is 1180 nM (active).

**Q.** With `CCCCCCCCCCCC(CC1OC(=O)C1CCCCCC)OC(=O)C(CC(C)C)NC=O` (stereo unspecified) as the compound, how does the Potency read?
**A.** Its Potency is 23500 nM (active).

**Q.** Which Potency does the source give for `CC(C)C(=O)Nc1ccc([N+](=O)[O-])c(C(F)(F)F)c1` here?
**A.** Its Potency is 3320 nM (active).

**Q.** With `O=c1cc(-c2ccccc2)oc2cc(O)cc(O)c12` as the compound, how does the Potency read?
**A.** Its Potency is 23500 nM (active).

**Q.** For `O=C1c2c(O)ccc(O)c2C(=O)c2c(NCCNCCO)ccc(NCCNCCO)c21`, which Potency is on record?
**A.** Its Potency is 332 nM (active).

**Q.** For `CCc1c2c(nc3ccc(O)cc13)-c1cc3c(c(=O)n1C2)COC(=O)[C@]3(O)CC`, which Potency is on record?
**A.** Its Potency is 4.2 nM (active).

**Q.** Which Potency does the source give for `CN(C)c1nc(Cc2ccc(NC(=O)c3ccc4ccccc4c3)cc2)nc(Cl)c1CC(=O)O` here?
**A.** Its Potency is 5260 nM (active).

**Q.** For `Cc1c(C(=O)NN2CCCCC2)nn(-c2ccc(Cl)cc2Cl)c1-c1ccc(Cl)cc1`, which Potency is on record?
**A.** The Potency was 3320 nM (active).

**Q.** With `Cc1cc(Nc2cc(NC(=O)c3c(Cl)cccc3Cl)ccn2)nc(N)n1` as the compound, how does the Potency read?
**A.** Its Potency is 1180 nM (active).

**Q.** With `Nc1nc(NCCNc2ncc(-n3ccnc3)c(-c3ccc(Cl)cc3Cl)n2)ccc1[N+](=O)[O-]` as the compound, how does the “viability” value read?
**A.** The value was 103% (inactive).

**Q.** With `N#CNC(=NCCCCCCOc1ccc(Cl)cc1)Nc1ccncc1` as the compound, how does the Potency read?
**A.** Its Potency is 1.9 nM (active).

**Q.** Which “viability” value does the source give for `N=C(N)c1ccc(OCCCCCOc2ccc(C(=N)N)cc2)cc1` here?
**A.** The value was 85.9% (inactive).

**Q.** Which Potency does the source give for `Cc1cc(-c2ccc(CC(=O)Nc3ccc(-c4cccnc4)cc3)cc2)ccn1` here?
**A.** The Potency was 10500 nM (active).

**Q.** For `Cc1ccnc2c1NC(=O)c1cccnc1N2C1CC1`, which “viability” value is on record?
**A.** Its value is 89% (inactive).

**Q.** Which Potency does the source give for `C[C@@H]1COCCN1c1cc(=O)n2c(n1)N(Cc1cncc(Cl)c1)[C@H](C(F)(F)F)CC2` here?
**A.** Its Potency is 9330 nM (active).

assay: Quantitative highthroughput screen to assess conditional lethalithy of P12 Ichikawa cells grown in RPMI1640 with untreated serum (RPMI+s) (AID 1963881); details: ATP luminescence, 48 h; Potency: viability; series mostly up to 45.8 µM; viability: at the top concentration;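 for Viability: 100% = DMSO wells and 0% = empty wells without cells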
Outline: as §1

**Q.** Which Potency does the source give for `Nc1nc2c(c(=O)[nH]1)N(C=O)[C@H](CNc1ccc(C(=O)N[C@@H](CCC(=O)O)C(=O)O)cc1)CN2` here?
**A.** The Potency was 2640 nM (active).

**Q.** With `O=C(Nc1ncc(-c2cc(C(F)F)nn2-c2c(Cl)cccc2Cl)s1)C1CC1` as the compound, how does the Potency read?
**A.** Its Potency is 935 nM (active).

**Q.** With `CCCCCCCCCCCC(CC1OC(=O)C1CCCCCC)OC(=O)C(CC(C)C)NC=O` (stereo unspecified) as the compound, how does the Potency read?
**A.** The Potency was 20900 nM (active).

**Q.** For `CC(C)C(=O)Nc1ccc([N+](=O)[O-])c(C(F)(F)F)c1`, which Potency is on record?
**A.** The Potency was 2090 nM (active).

**Q.** With `O=c1cc(-c2ccccc2)oc2cc(O)cc(O)c12` as the compound, how does the Potency read?
**A.** Its Potency is 20900 nM (active).

**Q.** With `O=C1c2c(O)ccc(O)c2C(=O)c2c(NCCNCCO)ccc(NCCNCCO)c21` as the compound, how does the Potency read?
**A.** Its Potency is 264 nM (active).

**Q.** For `CCc1c2c(nc3ccc(O)cc13)-c1cc3c(c(=O)n1C2)COC(=O)[C@]3(O)CC`, which Potency is on record?
**A.** The Potency was 5.3 nM (active).

**Q.** With `CN(C)c1nc(Cc2ccc(NC(=O)c3ccc4ccccc4c3)cc2)nc(Cl)c1CC(=O)O` as the compound, how does the Potency read?
**A.** The Potency was 2960 nM (active).

**Q.** For `Nc1nc(NCCNc2ncc(-n3ccnc3)c(-c3ccc(Cl)cc3Cl)n2)ccc1[N+](=O)[O-]`, which “viability” value is on record?
**A.** The value was 102% (inactive).

**Q.** For `N#CNC(=NCCCCCCOc1ccc(Cl)cc1)Nc1ccncc1`, which Potency is on record?
**A.** The Potency was 2.6 nM (active).

**Q.** For `Cc1ccnc2c1NC(=O)c1cccnc1N2C1CC1`, which “viability” value is on record?
**A.** Its value is 85.8% (inactive).

**Q.** With `COc1ccc2c(c1)CC[C@@H](CN(C)CC(=O)O)[C@H]2c1ccccc1` as the compound, how does the Potency read?
**A.** Its Potency is 2640 nM (active).

**Q.** With `C[C@@H]1COCCN1c1cc(=O)n2c(n1)N(Cc1cncc(Cl)c1)[C@H](C(F)(F)F)CC2` as the compound, how does the Potency read?
**A.** Its Potency is 9330 nM (active).
